Laboratory results: PubChem BioAssay (NCATS)
Records with an inconclusive call do not appear. Entries that show only a call come without a potency. Active and inactive are the calls of the source. The call rests on the fitted dose curve; in most records, active means well fitted inhibition curve with a large enough effect; inconclusive means small, poorly fitted or top-dose-only effect; inactive means flat fitted curve, though single readings scatter.

Columns and labels:
Experiment in all cases: qHTS profiling for inhibitors of Plasmodium falciparum proliferation (AID 504749); further: nearly all actives have a fitted effect of over 60% in size
Conditions in all cases: P. falciparum in erythrocytes, SYBR Green DNA, 72 h; series mostly up to 28.7 µM
P94_40 = tested on: P94_40
Summary of the method: (§1)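 SYBR Green fluorescence (ex 485 nm, em 535 nm) reports parasite DNA after 72 h compound exposure of infected red cells at 0.3% parasitemia, 2.5% hematocrit; signal normalized to 0.29 uM artemisinin and vehicle wells.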

PC15 = tested on: PC15
Summary of the method: as §1

PC49 = tested on: PC49
Summary of the method: as §1

SC27B = tested on: SC27B
Summary of the method: as §1

TAB109 = tested on: TAB109
Summary of the method: as §1

TAB113 = tested on: TAB113
Summary of the method: as §1

TAB165 = tested on: TAB165
Summary of the method: as §1

P93_24 = tested on: P93_24
Summary of the method: as §1

PAD = tested on: PAD
Summary of the method: as §1

PC26 = tested on: PC26
Summary of the method: as §1
Potency means the concentration at half of the fitted maximal effect.

SMILES | Potency (P94_40) | outcome (PC15) | outcome (PC49) | Potency (SC27B) | Potency (TAB109) | Potency (TAB113) | Potency (TAB165) | Potency (P93_24) | Potency (PAD) | Potency (PC26)
CN1CCN2c3ncccc3Cc3ccccc3C2C1 (stereo not given) | inactive | inactive | inactive | inactive | inactive | inactive | inactive |  |  | 
NS(=O)(=O)c1cc(Cl)c(Cl)c(S(N)(=O)=O)c1 | inactive | inactive | inactive | inactive | inactive | inactive | inactive | inactive | inactive | inactive
CN1CC(=O)N2C(Cc3c([nH]c4ccccc34)[C@H]2c2ccc3c(c2)OCO3)C1=O (stereo not given in full) | inactive | inactive | inactive | inactive | inactive | inactive | inactive |  | inactive | inactive
N#CC(c1ccc(Cl)cc1)c1c(Cl)cc(-n2ncc(=O)[nH]c2=O)cc1Cl (stereo not given) | inactive | inactive | inactive | inactive | inactive | inactive | inactive | inactive | inactive | inactive
Cc1cc2nc3c(=O)[nH]c(=O)nc-3n(CC(O)C(O)C(O)CO)c2cc1C (stereo not given) | inactive | inactive | inactive | inactive | inactive | inactive | inactive | inactive | inactive | inactive
CC(C)CN(C[C@@H](O)[C@H](Cc1ccccc1)NC(=O)O[C@H]1CO[C@H]2OCC[C@H]21)S(=O)(=O)c1ccc(N)cc1 | inactive | inactive | inactive | inactive | inactive | inactive | inactive | inactive |  | inactive
COc1cc2c(cc1OC)CC(=O)N(CCCN(C)C[C@H]1Cc3cc(OC)c(OC)cc31)CC2 | inactive | inactive | inactive | inactive | inactive | inactive | inactive | inactive | inactive | inactive
O=C(O)c1nc(=O)[nH]c(=O)[nH]1 | inactive | inactive | inactive | inactive | inactive | inactive | inactive | inactive | inactive | inactive
COc1ccnc(CS(=O)c2nc3ccc(OC(F)F)cc3[nH]2)c1OC (stereo not given) | inactive | inactive | inactive | inactive | inactive | inactive | inactive | inactive | inactive | 
CS(=O)(=O)c1ccc(C2=C(c3ccccc3)C(=O)OC2)cc1 | inactive | inactive | inactive | inactive | inactive | inactive | inactive | inactive | inactive | inactive
O=C1C(CCC(O)c2ccc(F)cc2)C(c2ccc(O)cc2)N1c1ccc(F)cc1 (stereo not given) | inactive | inactive | inactive | inactive | inactive | inactive | inactive | inactive | inactive | inactive
Clc1ccc(COC(Cn2ccnc2)c2ccc(Cl)cc2Cl)c(Cl)c1 (stereo not given) | 2.82 µM (active) |  | inactive | 2.82 µM (active) | 3.98 µM (active) | 3.16 µM (active) | 1 µM (active) | 1.41 µM (active) | 3.55 µM (active) | 2.56 µM (active)
N#Cc1c(N(CC(=O)O)CC(=O)O)sc(C(=O)O)c1CC(=O)O | inactive | inactive | inactive | inactive | inactive | inactive | inactive | inactive | inactive | inactive
C=C1c2cccc(O)c2C(O)=C2C(=O)[C@@]3(O)C(O)=C(C(N)=O)C(=O)[C@@H](N(C)C)[C@@H]3[C@@H](O)[C@H]12 | inactive | inactive | inactive | inactive | inactive | inactive |  |  | inactive | inactive
COc1c(C)c2c(c(O)c1CC=C(C)CCC(=O)OCCN1CCOCC1)C(=O)OC2 | 7.94 µM (active) | inactive | inactive | 5.01 µM (active) | 7.08 µM (active) | 5.01 µM (active) | 5.01 µM (active) | 7.08 µM (active) | 11.2 µM (active) | 
